From PubChem BioAssay AID686979 (National Center for Advancing Translational Sciences (NCATS), 2013)
The campaign covered roughly 420,000 compounds. About 50,000 (12%) were called active. Inconclusive results (about 26%) are left out. This is one part of a sample in which actives are shown more often than they occur. Calls come from the whole dose curve; as a rule, active = well fitted inhibition curve with a large enough effect; inconclusive = small, poorly fitted or top-dose-only effect; inactive = flat fitted curve, though single readings scatter.

test: qHTS for Inhibitors of human tyrosyl-DNA phosphodiesterase 1 (TDP1): qHTS in cells in presence of CPT; conditions: chicken DT40 Tdp1-/-;hTDP1 cells + 20 nM CPT, ATP luminescence, 48 h; series mostly up to 46.2 µM; activity change, negative = growth inhibition: at the top concentration; note: nearly all actives have a fitted effect of over 55% in size
Method in brief: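 Cell growth measured by CellTiter-Glo luminescence after a minimum 48 h, 37 C compound exposure with 20 nM CPT in Tdp1-knockout DT40 cells stably expressing hTDP1, seeded 400/well; qHTS titration format.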
% is set by controls: 0 for no effect and ±100 for the full control effect; potency is the fitted concentration of half-maximal effect.

| SMILES | activity change, negative = growth inhibition | Potency |
| --- | --- | --- |
| CNC[C@H]1OCc2cnnn2CCCC(=O)N([C@H](C)CO)C[C@@H]1C | 6.39% (inactive) | – |
| CCC1(C2CCN(Cc3cccnc3)CC2)NC(=O)N(CC2COc3ccccc3O2)C1=O (stereo not given) | -5.78% [at 9.04 µM] (inactive) | – |
| O=C1N[C@H](Cc2ccccc2)C(=O)N[C@H]1Cc1cn(S(=O)(=O)c2ccccc2)c2ccccc12 | – | 13 µM (active) |
| Cc1cc(C(=O)NCCc2ccc(Cl)cc2)c(C)o1 | -13.7% (inactive) | – |
| COc1ccc(C(F)(F)F)cc1N/C=C\c1nnnn1-c1ccc(C)cc1 | -1.88% (inactive) | – |
| Cc1cccc(N2C(=O)c3cccnc3C2=O)c1 | 4.51% (inactive) | – |
| CCn1c(=O)c2cc(C(=O)Nc3cccc(C(C)=O)c3)sc2c2ccccc21 | -18.9% (inactive) | – |
| CCOc1ccc(/C=C(\C#N)c2nc3ccccc3c(=O)[nH]2)cc1OC | -12.3% (inactive) | – |
| COc1ccc(NC(=O)CN(C)C(=O)CNC(=O)C2CCCCC2)cc1 | 4.05% (inactive) | – |
| Cc1ccc(OCCNC(=O)CN2C(=O)NC3(CCCC3)C2=O)cc1 | 6.25% (inactive) | – |
| O=C(Oc1ccc([N+](=O)[O-])cc1)c1ccc2ccccc2n1 | -16.8% (inactive) | – |
| Cc1nc(C)c(-c2nnc(-c3cccc(S(=O)(=O)N(C)C)c3)o2)cc1C(=O)NN | 1.5% (inactive) | – |
| CCOc1ccc(C(CC(=O)O)NC(=O)COc2ccccc2)cc1 (stereo not given) | -2.55% (inactive) | – |
| CCn1cc(C(=O)N[C@@H](C)C(=O)NCCO)c(=O)c2cc3c(cc21)OCO3 | 9.66% (inactive) | – |
| CCOC(=O)CSC1=N/C(=C/c2ccc(-n3cncn3)cc2)C(=O)N1C(C)=O | – | 20.6 µM (active) |
| COc1ccccc1Cn1c(=S)[nH]c2cc(C(=O)N3CCN(C)CC3)ccc2c1=O | -23.2% (inactive) | – |
| CN(C)c1ccc(CNC(=O)CN2C(=O)COc3ccc(S(=O)(=O)N4CCCC4)cc32)cc1 | 0.598% (inactive) | – |
| CC1CCCCN1CC(=O)N1CCCc2c1c(=O)oc1ccc(OCc3ccccc3)cc21 (stereo not given) | – | 16.4 µM (active) |
| COCCn1c(SCC(=O)Nc2ccc(F)cc2F)nc2c(c1=O)SCC2 | -8.27% (inactive) | – |
| O=[N+]([O-])c1ccccc1Nc1ccc(O)cc1 | -34.1% (inactive) | – |
| CC(O)CN(Cc1ccc(Cl)cc1)CC(C)O (stereo not given) | 1.11% (inactive) | – |
| O=C(NCc1cccc(CNC(=O)Nc2cccc(O)c2)c1)Nc1cccc(O)c1 | -20.5% (inactive) | – |
| O=C(Nc1ccc(F)cc1)N1CCN(c2ccc(F)cc2)CC1 | 19.6% (inactive) | – |
| CN(C)c1nnnn1-c1ccc(Cl)cc1 | 0.0585% (inactive) | – |
| O=Cc1c(NCCCN2CCCC2=O)c2ccccc2[nH]c1=O | 1.3% (inactive) | – |

| SMILES | activity change, negative = growth inhibition | Potency |
| --- | --- | --- |
| C=CCc1c(C)nc2cc(-c3ccccc3)[nH]n2c1=O | -22.6% (inactive) | – |
| O=C(O)CN(Cc1ccco1)S(=O)(=O)c1ccc(F)cc1 | 2.84% (inactive) | – |
| Cc1c(NC(=O)CSCc2ccccc2)cccc1C(=O)O | -1.33% (inactive) | – |
| CC(OC(=O)CN1C(=O)COc2ccccc21)C(=O)NCc1ccc(F)cc1 (stereo not given) | -15.2% (inactive) | – |
| CC(=O)NC(Cc1ccccc1)C(=O)NC1CCN(c2ncccc2[N+](=O)[O-])CC1 (stereo not given) | 5.47% (inactive) | – |
| CSc1ncc(C(=O)Nc2ccc(C)cc2C)c(C)n1 | -13.4% (inactive) | – |
| CCCN(CCC)S(=O)(=O)c1ccc(C(=O)NNC(=O)c2cc(OC)c(OC)c(OC)c2)cc1 | 0.53% (inactive) | – |
| Cc1cc(C(=O)NC2CCCc3c2cnn3-c2cccc(C)c2C)c(C)o1 (stereo not given) | – | 13 µM (active) |
| O=S(=O)(c1ccc(Br)cc1)N1CCC(c2nc3ccccc3[nH]2)CC1 | – | 18.4 µM (active) |
| COC1[C@H](OC(N)=O)C(O)[C@H](Oc2ccc3c(O)c(NC(=O)c4ccc(O)c(CC=C(C)C)c4)c(=O)oc3c2C)OC1(C)C (stereo not given in full) | -3.46% (inactive) | – |
| O=C(COC(=O)c1ccc(Br)o1)NC12CC3CC(CC(C3)C1)C2 | 6.98% (inactive) | – |
| CC(C)(C)C1C/C(=C/c2ccco2)C(=O)/C(=C/c2ccco2)C1 (stereo not given) | – | 23.1 µM (active) |
| CCOc1ccc(C(=O)Nc2ccc3nc4c(c(Nc5ccccc5OC)c3c2)CCCC4)cc1 | – | 4.11 µM (active) |
| Cc1cccc2cc(CN(C(=O)c3cccs3)c3ccccc3)c(=O)[nH]c12 | -19.4% (inactive) | – |
| COC(=O)C(Cc1c[nH]c2ccccc12)NC(=O)CCNC(=O)c1ccco1 (stereo not given) | 7.7% (inactive) | – |
| O=C(CN(C(=O)c1nsc(Cl)c1Cl)c1cccc(F)c1)NC1CCCC1 | 8.99% (inactive) | – |
| CN(C)c1ccc(C(CNC(=O)c2ccc(F)cc2)c2c[nH]c3ccccc23)cc1 (stereo not given) | – | 18.4 µM (active) |
| O=C(Cn1ccc2cc(S(=O)(=O)N3CCCC3)ccc21)NCc1ccccc1 | -16.2% (inactive) | – |
| O=C(COc1ccccc1)NCc1ccc2c(c1)CCN2C(=O)c1ccc(F)cc1 | – | 16.4 µM (active) |
| CC(=O)O[C@H]1c2ccccc2-c2ccccc2[C@@H]1OC(C)=O | 6.3% (inactive) | – |
| CCOC(=O)c1c(C)[nH]c(C)c1C(=O)COC(=O)/C=C/c1cccc([N+](=O)[O-])c1 | -20.3% (inactive) | – |
| CCN(C(=O)c1cc([N+](=O)[O-])ccc1NCc1cccnc1)c1ccccc1 | -12% (inactive) | – |
| CCOc1ccccc1NC(=O)NC1CCCCCCC1 | -7.99% (inactive) | – |
| Cc1c(CNCCc2ccccc2)c(C(=O)O)c(C)n1-c1ccccc1 | -21.1% (inactive) | – |
| O=C(NNC(=S)Nc1ccc(F)cc1)[C@H]1C[C@@H]1c1ccccc1 | -0.703% (inactive) | – |

| SMILES | activity change, negative = growth inhibition | Potency |
| --- | --- | --- |
| Cc1cn(C)c(CC(=O)NCc2ccccc2)c1C(=O)O | -2.5% (inactive) | – |
| CCOC(=O)N1CCN(C(=O)c2cc3c(-c4ccc(Cl)cc4)nn(C)c3s2)CC1 | – | 16.4 µM (active) |
| CCC(=O)N(CCc1ccccc1)Cc1cc2cc(C)ccc2[nH]c1=O | -26.3% (inactive) | – |
| OC[C@@H]1CN(Cc2ccc(Cl)cc2)C[C@H](n2cnc3c(NCc4ccncc4)ncnc32)O1 | -15.7% (inactive) | – |
| Cc1ccc(C2Nc3cccc4cccc(c34)N2)cc1 | – | 2.59 µM (active) |
| CCC(C)NC(=O)c1ccc(N2CCC3(CC2)OCCO3)c([N+](=O)[O-])c1 (stereo not given) | -25.4% (inactive) | – |
| CCCC(=O)Nc1ccc2c(c1)nc(CCNC(=O)c1ccco1)n2C | -5.86% (inactive) | – |
| NC(=O)C1CCN(C(=O)COc2cccc3cccnc23)CC1 | -5.39% (inactive) | – |
| COc1cccc(NC(=O)NCc2ccc(F)cc2)c1 | 5.46% (inactive) | – |
| COC(=O)[C@H](C)NC(=O)Nc1ccc(OC(F)(F)F)cc1 | 9.83% (inactive) | – |
| C[C@H](NC(=O)C1CC(=O)N(c2ccc3c(c2)OCO3)C1)C(=O)NCc1ccco1 (stereo not given in full) | 5.48% (inactive) | – |
| CCOc1ccc(NC(=O)c2ccc(NC(=O)COC(=O)c3ccc(NC(=O)CC#N)cc3)cc2)cc1 | -19.3% (inactive) | – |
| COCCNC(=O)CCCn1c(=O)c2ccccc2n(Cc2cccc([N+](=O)[O-])c2)c1=O | 4.94% (inactive) | – |
| O=C(NCCS(=O)(=O)N1CCN(c2ccc(F)cc2)CC1)c1ccccc1Br | -15% (inactive) | – |
| C=C1C(=O)[C@]23C[C@H]1CCC2[C@@]1(C)C(C[C@@H]3O)[C@](C)(C(=O)O)CC[C@@H]1O (stereo not given in full) | – | 1.84 µM (active) |
| CCOc1c(OC)cccc1C(=O)NCC1(c2ccccc2)CCCC1 | – | 5.8 µM (active) |
| CCCC(C(=O)NC1CCCC1)N(C(=O)Cn1nnc(-c2ccc(C)o2)n1)c1cccc(O)c1 (stereo not given) | 7.3% (inactive) | – |
| C[C@@H]1CN([C@H](C)CO)C(=O)c2cc(NC(=O)NC3CCCCC3)ccc2O[C@H]1CN(C)S(C)(=O)=O | 16.1% (inactive) | – |
| CCCCN(CC(=O)NC(C)(C)C)C(=O)C(=O)Nc1ccc2c(c1)OCCO2 | 1.35% (inactive) | – |
| CCOC(=O)C1CCN(c2ncnc3c2c(-c2ccccc2)cn3-c2ccc(C)cc2)CC1 | – | 20.6 µM (active) |
| C=CCC[C@@H](CCCCC)OC(=O)/C=C/[C@@H](O)[C@H](O)C[C@H](O)CC=C | – | 23.1 µM (active) |
| COCCN1CCN(C(=O)c2cc(COc3ccc(F)cc3Cl)on2)CC1 | -26.5% (inactive) | – |
| O=C(/C=C/c1c(F)cccc1Cl)Nc1nn[nH]n1 | 10.1% (inactive) | – |
| CCOC(=O)CNc1nc(Cl)nc(Nc2ccccc2)n1 | 2.34% (inactive) | – |
| COc1cc(OC)c2ccc(=O)oc2c1C(CCN1CCN(c2ccccc2)CC1)c1ccc2c(c1)OCO2 (stereo not given) | – | 23.1 µM (active) |

| SMILES | activity change, negative = growth inhibition | Potency |
| --- | --- | --- |
| CCCCC(NS(=O)(=O)c1ccc(C)cc1)C(=O)Oc1ccc2c3c(c(=O)oc2c1)CCC3 (stereo not given) | -28.7% (inactive) | – |
| COC(=O)CC1Oc2ccccc2-n2cc(-c3ccccc3)nc21 (stereo not given) | – | 14.6 µM (active) |
| COc1cccc(-c2nc(Nc3ccncc3)c3ccccc3n2)c1 | – | 8.2 µM (active) |
| O=C1N(Cc2ccc3c(c2)OCO3)c2ccccc2C1(O)c1c[nH]c2ccccc12 (stereo not given) | – | 18.4 µM (active) |
| Cc1ccnc(SC2CC(=O)N(c3ccccc3)C2=O)n1 (stereo not given) | -4.69% (inactive) | – |
| CC(C)c1c(O)nc(SCCOc2ccc(Cl)cc2)[nH]c1=O | -21.2% (inactive) | – |
| O=C(NCCCn1ccnc1)Nc1ccc(Cl)cc1Cl | -17.8% (inactive) | – |
| Cc1ccc2c(C)nc(N3CCCC(C(=O)NC(C)(C)CO)C3)nc2c1 (stereo not given) | -5.72% [at 9.04 µM] (inactive) | – |
| O=[N+]([O-])c1ccc(N2CCN(CC(O)COc3ccccc3)CC2)cc1 (stereo not given) | – | 20.6 µM (active) |
| CCOC(=O)N1CCN(C(=O)CSc2nc(C)nc3c2c(=O)n(C)c(=O)n3C)CC1 | -4.74% (inactive) | – |
| COc1ccc(S(=O)(=O)N(C)CC(=O)N2CCCC2)cc1 | 2.13% (inactive) | – |
| Cc1nc2ccc(NC(=S)N3CCC(C)CC3)cc2nc1C | 1.6% (inactive) | – |
| O=c1c(Cl)c(NC2CC2)cnn1-c1ccccc1 | -3.31% (inactive) | – |
| CCOC(=O)CC1(NC(=O)c2cc(COc3cncc(Cl)c3)on2)CCCCC1 | – | 23.1 µM (active) |
| NC(=O)c1cc(S(=O)(=O)NCCCc2ccco2)cs1 | -27.2% (inactive) | – |
| CCOc1cc(/C=N/NC(=O)c2cccc(S(=O)(=O)N3CCOCC3)c2)ccc1OCC(=O)N(C)C | 0.118% (inactive) | – |
| COc1ccccc1C(=O)NC(=O)COC(=O)C1CC1 | -14.2% (inactive) | – |
| CCOC(=O)c1cc2c(=O)n3ccccc3nc2n(CCCOC)c1=NC(=O)C(C)(C)Oc1ccc(Cl)cc1 | -18.4% (inactive) | – |
| CCc1nc2onc(C)c2c(=O)n1CC(=O)O | 27.9% (inactive) | – |
| Cc1cccc(C)c1NC(=O)CN1C(=O)C(C)Oc2ccccc21 (stereo not given) | 5.54% (inactive) | – |
| Cc1occc(=O)c1OCc1c(Cl)cccc1Cl | -17.7% (inactive) | – |
| CCOC(=O)C(C(=O)OCC)C(C#N)c1ccccc1 (stereo not given) | -4.24% (inactive) | – |
| CCn1c(SCC(=O)Nc2ccc3c(c2)OCCO3)nnc1-c1ccncc1 | 3.72% (inactive) | – |
| COc1ccc(NC(=O)/C(C#N)=C\c2cc(OC)c(OCc3ccc(C(=O)O)cc3)cc2Br)cc1 | 0.494% (inactive) | – |
| Cc1cc(C(=O)Nc2c(C)n(C)n(-c3ccccc3)c2=O)cs1 | -15% (inactive) | – |
